Results filed as inconclusive are left out. Unmarked numbers belong to inactive results. Calls of active or inactive are those of the source. Calls follow the shape of the dose curve; as a rule, active = well fitted activation curve with a large enough effect; inconclusive = small, poorly fitted or top-dose-only effect; inactive = flat fitted curve, though single readings scatter.
Biological target: Luciferin 4-monooxygenase (Photinus pyralis) (UniProt P08659)
Experiment: FLuc inhibitory activity for the follow-up compounds in a cell-based translational read-through assay (72 hour incubation)
Conditions: GripTite 293 FLucUGA read-through, luminescence; series mostly up to 38.3 µM; activation (luciferase signal increase): at the top concentration
Excerpt: NCGC Assay Overview: Firefly (Photinus pyralis) luciferase is one of the most commonly used transcriptional reporters. It is considered one of the more dynamically responsive reporters - that is, responsive to changes in reporter transcription - as it requires no post-translational modifications and is enzymatically active directly after protein synthesis (Wood, 1998). With no endogenous expression in mammalian cells and without the requirement of external excitation, it offers very little background signal, thus generally providing excellent signal to background for most assays. Previous profiling work to determine the prevalence of compounds that affect FLuc enzymatic activity (PubChem AID 411) identified that ~3% of the MLSMR library (then at ~72K) inhibited FLuc (Auld et al., 2008). […] Of the compounds identified in this profile that inhibited FLuc, 151 compounds were selected for further analysis, in an effort to better understand their mode of inhibiting FLuc. The assay described here was to determine the activity of the compounds in a cell-based firefly luciferase reporter gene assay originally designed to identify compounds that enchanced translational read-through of a FLuc cDNA that contained a premature stop codon (Auld et al., 2009; Auld et al., 2010). Compounds that enhance translational read-through or compounds that stabilize FLuc intracellularly are identified as active compounds in the assay.
NCGC Assay Protocol Summary: Reagents: Transient transfection of FlucUGA construct: TransFast Transfection Reagent (Promega #E2431); FLucUGA construct (refer to Auld et al., 2009) #GripTite 293 MSR Cell Line (Invitrogen #R795-07) #Complete growth media: DMEM (Invitrogen #11965), 10% HIFBS, 0.1mM MEM NEAA, 5mL/L pen-strep (of 5000U/mL stock), 600ug/mL Geneticin #Assay media: DMEM without phenol red (Invitrogen #21063), 5% charcoal-stripped HIFBS (Hyclone #SH30071.03), 0.1mM MEM NEAA In-house detection reagent: 300mM Tris-HCl, 300mM Trizma base, 300mM MgCl, 1% Triton-X100, 5mM DTT, 500uM Coenzyme A trilithium salt (Sigma #C3019),450uM ATP (Sigma #A7699), 1mM D-luciferin sodium salt monohydrate (Biosynth #L8240) Control compounds used were two known firefly luciferase inhibitors (3-(5-(3-chlorophenyl)-1,2,4-oxadiazol-3-yl)benzoic acid and 5-(2-fluorophenyl)-3-phenyl-1,2,4-oxadiazole), and DMSO. Assay Summary: Transient transfection of FlucUGA construct: Day 1: GripTite cells were plated in T175 flasks at a density of 1.75 x 10^7 cells/T175 flask in complete growth media without Geneticin and allowed to grow ON in a 37 degrees Celsius incubator. Day 2: Cells in T175 flask were transfected - with 10ug of DNA and 30uL Transfast in 12mL complete growth media without serum and without Geneticin for 4 hours at 37 degrees Celsius. After incubation, cells were trypsinized, spun down, and resuspended to a concentration of 3.3 x 10^5 cells/mL in assay media. 6uL of cells in assay buffer were dispensed at 2000cells/well (3.3 x 10^5 cells/mL) into Greiner solid-white TC-treated 1536-well plates using a Multidrop Combi (Thermo Fisher Scientific). Plates were incubated for one hour at 37 degree Celsius, 95% humidity, 5% CO2. These assay plates were then treated with 23nL of compound or DMSO using a Kalypsys pin tool, which allows for delivery of a 12-point titration of each compound to the assay plate, with a final compound concentration ranging from approximately ~38uM to 0.2nM. Assay plates were then incubated for 72 hours. After incubation, plates were washed three times with DPBS (7uL/well). After the third wash, 6uL of DPBS was added to each well. 3uL of 3X luciferase detection reagent was then added to each well using a flying reagent dispenser (FRD). After a 15 minute incubation to allow for cell lysis, luciferase activity was measured using a ViewLux CCD imager (PerkinElmer), with an average exposure time of 2-12 seconds.

Chain of Luciferin 4-monooxygenase (Photinus pyralis) (P08659 whole entry, looked up): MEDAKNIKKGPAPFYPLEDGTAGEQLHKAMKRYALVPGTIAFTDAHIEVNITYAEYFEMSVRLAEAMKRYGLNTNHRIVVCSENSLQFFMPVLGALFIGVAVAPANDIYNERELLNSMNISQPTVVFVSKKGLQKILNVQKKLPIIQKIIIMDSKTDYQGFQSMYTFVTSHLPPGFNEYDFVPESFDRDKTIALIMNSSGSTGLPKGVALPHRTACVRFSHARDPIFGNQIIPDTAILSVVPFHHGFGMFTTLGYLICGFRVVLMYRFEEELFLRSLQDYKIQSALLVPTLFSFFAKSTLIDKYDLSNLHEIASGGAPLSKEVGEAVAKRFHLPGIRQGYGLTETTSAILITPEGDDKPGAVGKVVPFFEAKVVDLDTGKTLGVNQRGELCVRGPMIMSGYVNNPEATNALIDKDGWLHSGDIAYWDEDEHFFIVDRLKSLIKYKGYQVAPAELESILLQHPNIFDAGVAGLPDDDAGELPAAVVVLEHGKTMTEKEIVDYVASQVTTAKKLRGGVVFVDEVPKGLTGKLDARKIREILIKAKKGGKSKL

Row | Compound | activation (luciferase signal increase) [%] | Potency
1 | O=C(Nc1ccccc1C(=O)O)c1cccc(S(=O)(=O)Nc2ccc(Br)cc2)c1 | 4.51 | –
2 | COc1ccc2nc(NC(=O)CCc3ccc(OC)c(OC)c3)sc2c1 | -1.91 | –
3 | Cc1cccc(NS(=O)(=O)c2cccc(C(=O)Nc3cccc(C(=O)O)c3)c2)c1 | 5.34 | –
4 | Cc1ccc(NS(=O)(=O)c2ccc(Cl)c(C(=O)Nc3cccc(C(=O)O)c3)c2)cc1 | 5.38 | –
5 | COc1ccccc1C(=O)Nc1ccc(C(=O)O)cc1 | 6.84 | –
6 | CC(C)CC(=O)Nc1cccc(C(=O)Nc2ccccc2C(=O)O)c1 | -2.22 | –
7 | O=C(Cc1ccccc1)Nc1ccc(C(=O)Nc2ccccc2C(=O)O)cc1 | -3.79 | –
8 | Nc1ccc(-c2nc3ccc(C(=O)O)cc3s2)cc1 | – | 0.159 µM (active)
9 | O=C(Nc1ccccc1C(=O)O)c1cccc(NC(=O)c2ccccc2Br)c1 | 6.23 | –
10 | COc1ccccc1C(=O)Nc1ccc(C(=O)Nc2ccccc2C(=O)O)cc1 | 2.81 | –
11 | COc1ccc(-c2cccc(C(=O)Nc3cccc(C(=O)O)c3)c2)cc1 | – | 12.6 µM (active)
12 | Cc1ccc(C(=O)Nc2cccc(C(=O)O)c2)cc1S(=O)(=O)N1CCOCC1 | – | 11.3 µM (active)
13 | COc1cc(OC)cc(C(=O)Nc2ccccc2-c2nc3ccccc3s2)c1 | 4.56 | –
14 | Oc1ccc(-c2nc3ccccc3s2)c(O)c1 | – | 12.6 µM (active)
15 | Cc1ccc(C(=O)Nc2ccc(C(=O)O)cc2)cc1S(=O)(=O)Nc1ccccc1 | 1.36 | –
16 | O=C(O)c1cccc(NC(=O)c2ccc(S(=O)(=O)c3ccccc3)cc2)c1 | -1.83 | –
17 | COc1cccc(-c2nc3ccccc3s2)c1 | – | 3.56 µM (active)
18 | O=C(Nc1ccccc1C(=O)O)c1ccc(NC(=O)C2CCCCC2)cc1 | 1.36 | –
19 | c1ccc2sc(-c3ccc4c(c3)OCO4)nc2c1 | – | 1.79 µM (active)
20 | O=C(Nc1ccccc1C(=O)O)c1cccc(NC(=O)c2ccccc2Cl)c1 | 5.43 | –

Row | Compound | activation (luciferase signal increase) [%] | Potency
21 | Cc1ccc(C(=O)Nc2cccc(C(=O)O)c2)cc1S(=O)(=O)N1CCCCC1 | – | 3.18 µM (active)
22 | O=C(Nc1cccc(-c2nc3ccccc3s2)c1)C1=COCCO1 | 9.49 | –
23 | COc1ccc2nc(NC(=O)c3ccc(S(=O)(=O)N4CCCC(C)C4)cc3)sc2c1 (stereo not given) | 3.44 | –
24 | O=C(Nc1ccc(Cl)cc1-c1nc2ccccc2s1)c1ccco1 | 9.31 | –
25 | Nc1ccc(-c2nc3ccc(N)cc3s2)cc1 | – | 4 µM (active)
26 | Cc1cccc(C(=O)Nc2ccc(-c3nc4ccccc4s3)cc2Cl)c1 | 5.41 | –
27 | Nc1ccc2nc(-c3ccccc3)sc2c1 | – | 1.13 µM (active)
28 | Cc1ccc(S(=O)(=O)N2CCN(C(=O)c3ccccc3-c3nc4ccccc4s3)CC2)c(C)c1 | 1.64 | –
29 | COc1ccc(CC(=O)Nc2cccc(C(=O)Nc3ccccc3C(=O)O)c2)cc1OC | 11.8 | –
30 | CCOc1ccc2nc(NC(=O)c3ccccc3)sc2c1 | – | 1.79 µM (active)
31 | Cc1ccc2sc(-c3ccc(N)cc3)nc2c1 | – | 0.356 µM (active)
32 | CCOc1ccc2nc(NC(=O)c3cccnc3)sc2c1 | – | 3.56 µM (active)
33 | O=C(Nc1ccccc1C(=O)O)c1cccc(NC(=O)c2ccc(Br)o2)c1 | 2.35 | –
34 | Cc1cccc(C(=O)Nc2ccccc2C(=O)Nc2ccc(C(=O)O)cc2)c1 | 4.31 | –
35 | Cc1c(NS(C)(=O)=O)cccc1-c1nc2ccccc2s1 | -0.265 | –
36 | COc1ccc2nc(NC(=O)c3nc(S(=O)(=O)Cc4ccc(C)cc4)ncc3Cl)sc2c1 | -4.78 | –
37 | COc1ccc(-c2nc3ccccc3s2)cc1O | – | 14.2 µM (active)
38 | COc1ccc(-c2nc3ccccc3s2)cc1NC(=O)c1ccc(F)cc1 | 1.16 | –
39 | O=C(O)c1cccc(NC(=O)c2cccc(S(=O)(=O)Nc3cccc(F)c3)c2)c1 | 0.415 | –
40 | O=C(COC(=O)c1ccccc1[N+](=O)[O-])c1ccc2c(c1)OCO2 | 3.99 | –

— PubChem BioAssay AID602478 (National Center for Advancing Translational Sciences (NCATS), 2012)
